# Tested on: RIVA
# Assay: growth inhibition by drug alone (1 - RLU/untreated control) (fraction); higher = stronger inhibition
# Settings: 10 nM; time (day): 3; 177Lu-lilotomab satetraxetan 0 ug/ml
# Procedure, shortened: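 Plates pre-printed with the Selleck Cambridge Cancer Compound library at 10/100 nM (RIVA) or 10/1,000 nM (U-2932) received 3,000 cells/well. These cells had been washed after 18 h untreated or with a radiolabelled anti-CD37 antibody conjugate (~600 MBq/mg; 0.5 µg/ml RIVA, 1 µg/ml U-2932). Growth inhibition was obtained from RealTime-Glo luminescence in relation to untreated no-drug wells. Each daily read from day 3, taken after 1 h at 37°C, was converted as 1 − RLU/mean of 48 such wells per plate.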
row,SMILES,growth inhibition by drug alone
1,COC(=O)c1ccc2c(C(=Nc3ccc(N(C)C(=O)CN4CCN(C)CC4)cc3)c3ccccc3)c(O)[nH]c2c1 [BIBF1120 (Vargatef)],-0.119
2,CC[C@@H]1/C=C(\C)C[C@H](C)C[C@H](OC)[C@H]2O[C@@](O)(C(=O)C(=O)N3CCCC[C@H]3C(=O)O[C@H](/C(C)=C/[C@@H]3CC[C@H](Cl)[C@H](OC)C3)[C@H](C)[C@@H](O)CC1=O)[C@H](C)C[C@@H]2OC [Pimecrolimus],0.339
3,CN(C)CCOc1ccc(-c2nc(-c3ccncc3)c(-c3ccc4c(c3)CC/C4=N\O)[nH]2)cc1,-0.226
4,COc1ccc(CCN2CCN(CCCc3ccccc3)CC2)cc1OC,-0.0905
5,CNC(=O)c1cc(Oc2ccc(NC(=O)Nc3cc(C(C)(C)C)nn3-c3ccc4ncccc4c3)c(F)c2)ccn1 [DCC-2036 (Rebastinib)],-0.0575
6,CCC(C)(C)C(=O)O[C@H]1C[C@@H](C)C=C2C=C[C@H](C)[C@H](CC[C@@H]3C[C@@H](O)CC(=O)O3)[C@H]21 [Simvastatin (Zocor)],-0.198
7,CCc1ccc(CCOc2ccc(CC3SC(=O)NC3=O)cc2)nc1 (stereo not drawn) [Pioglitazone (Actos)],-0.15
8,O=C(O)C(Cc1c[nH]c2ccccc12)N1C(=O)c2ccccc2C1=O (stereo not drawn),-0.0918

# — the supplement of paper PMC6897291
